In PubChem BioAssay (EPA / NIEHS):
Calls of active or inactive are those of the source. How the source made its calls: active means hit-call score of the fitted dose curve at least 0.9, where 1 is the maximum; inactive means score below 0.9.

Assays:
[1] = APR_HepG2_CellCycleArrest_24hr: Apredica 24-hour HepG2 Assay for Cell Cycle Arrest (AID 2282905); settings: imaging, actives raise or lower the signal;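 further: cell cycle arrest scored as ratio of 2N to 4N nuclear DNA content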
Method in brief: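 Compounds at 0.39–200 uM (0.5% DMSO) for 24 h, then fixed and Hoechst 33342 stained. Cell-cycle analysis of nuclear DNA content by high-content imaging, fitted bidirectionally versus DMSO.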

[2] = APR_HepG2_NuclearSize_24hr: Apredica 24-hour HepG2 Assay for Nuclear Size (AID 2282907); settings: high-content imaging, actives raise or lower the signal
Method in brief: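 HepG2 cells exposed 24 h to compounds at 0.39–200 uM (0.5% DMSO), fixed, Hoechst 33342 stained and imaged at 20x; nuclear diameter measured by automated image analysis, fitted bidirectionally against DMSO controls.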

[3] = APR_HepG2_CellLoss_24hr: Apredica 24-hour HepG2 Assay for Cell Loss (AID 2282908); settings: high-content imaging;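 on AC50: fit in both directions so a hit may be cell loss or gain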
Method in brief: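 HepG2 cells exposed 24 hr to 0.39–200 uM compound in duplicate at 0.5% v/v final DMSO. Cells fixed in 3.7% formaldehyde and Hoechst 33342-stained. Cell number came from nuclear imaging at 20x. Bidirectional fit versus DMSO.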

[4] = APR_HepG2_MicrotubuleCSK_24hr: Apredica 24-hour HepG2 Assay for Microtubule CSK Stabilty (AID 2282909); settings: HepG2 microtubule cytoskeleton imaging, actives raise or lower the signal
Method in brief: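 HepG2 cells were treated 24 hr with compound at 0.39–200 uM in duplicate (0.5% DMSO final), then fixed and permeabilized. Alpha-tubulin immunofluorescence was imaged by high-content microscopy, with bidirectional fitting against DMSO and taxol as positive control.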

[5] = APR_HepG2_MitoticArrest_24hr: Apredica 24-hour HepG2 Assay for Mitotic Arrest (AID 2282910); settings: high-content imaging, actives raise or lower the signal
Method in brief: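 Compounds are dosed onto HepG2 cells across ten concentrations up to 200 uM for 24 hr. Cells are then fixed in 3.7% formaldehyde, permeabilised, and labelled for phospho-histone H3 and nuclei; images are scored by cell cycle analysis and fitted bidirectionally relative to DMSO.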

[6] = APR_HepG2_MitoMembPot_24hr: Apredica 24-hour HepG2 Assay for Mitochondrial Membrane Potential (AID 2282911); settings: imaging, actives raise or lower the signal
Method in brief: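 HepG2 cells exposed 24 h to 0.39–200 uM compounds in duplicate, 0.5% v/v DMSO final. MitoTracker Red CMXRos 250 nM loaded 30 min before formaldehyde fixation; high-content imaging at 20x, bidirectional fit versus DMSO.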

[7] = APR_HepG2_MitoMass_24hr: Apredica 24-hour HepG2 Assay for Mitochondrial Mass (AID 2282912); settings: high-content imaging, actives raise or lower the signal
Method in brief: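 HepG2 cells exposed 24 hr to 0.39–200 uM compound, 0.5% v/v DMSO, in duplicate. Stained before fixation with 250 nM MitoTracker Red CMXRos for 30 min, then imaged at 20x with Hoechst nuclei. Fitted in both directions against DMSO.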

[8] = APR_HepG2_p53Act_24hr: Apredica 24-hour HepG2 Assay for p53 Activation (AID 2282913); settings: high-content imaging, actives raise or lower the signal;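 further: p53 protein immunofluorescence averaged per cell in HepG2 with Hoechst nuclei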
Method in brief: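 HepG2 cells exposed 24 h to compounds at 0.39–200 uM in duplicate, 0.5% v/v DMSO final; fixed, permeabilized, stained with anti-p53 antibody and Hoechst 33342; fluorescence imaging; bidirectional curve fit versus DMSO.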

[9] = APR_HepG2_CellCycleArrest_72hr: Apredica 72-hour HepG2 Assay for Cell Cycle Arrest (AID 2282914); settings: high-content imaging, actives raise or lower the signal
Method in brief: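 HepG2 cells exposed 72 h in duplicate to 0.39–200 uM compound, 0.5% DMSO final. Formaldehyde-fixed, Hoechst 33342-stained nuclei imaged at 20x, six fields per well; DNA content per valid cell quantified by cell-cycle image analysis, bidirectional fit versus DMSO.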

[10] = APR_HepG2_CellLoss_72hr: Apredica 72-hour HepG2 Assay for Cell Loss (AID 2282915); settings: high-content imaging
Method in brief: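 Cell number comes from Hoechst 33342-labelled nuclei, imaged at 20x after 3.7% formaldehyde fixation. Dosing was 0.39–200 uM, ten concentrations in duplicate, 0.5% DMSO final, for 72 h. Bidirectional fit relative to DMSO baseline.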

[11] = APR_HepG2_MitoMembPot_72hr: Apredica 72-hour HepG2 Assay for Mitochondrial Membrane Potential (AID 2282917); settings: imaging, actives raise or lower the signal
Method in brief: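 Membrane potential read by MitoTracker Red CMXRos (250 nM, 30 min, pre-fixation) fluorescence imaging of HepG2 after 72 hr exposure. Ten concentrations, 0.39–200 uM, duplicate wells, 0.5% DMSO; fitted in both directions against DMSO baseline.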

[12] = APR_HepG2_MitoticArrest_72hr: Apredica 72-hour HepG2 Assay for Mitotic Arrest (AID 2282918); settings: high-content imaging, actives raise or lower the signal
Method in brief: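 HepG2 cells treated 72 h at 0.39–200 uM, 0.5% DMSO final; formaldehyde-fixed, stained with Hoechst 33342 and phospho-histone H3 antibody, imaged by high-content fluorescence; bidirectional fit versus DMSO.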

[13] = APR_HepG2_MicrotubuleCSK_72hr: Apredica 72-hour HepG2 Assay for Microtubule CSK Stabilty (AID 2282919); settings: HepG2 microtubule cytoskeleton, high-content imaging, actives raise or lower the signal
Method in brief: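 Read-out is tubulin fluorescence intensity from high-content imaging of HepG2 cells, with nuclei identified by Hoechst 33342. Treatment lasts 72 h at 0.39–200 uM, and curves are fitted bidirectionally against the DMSO negative control.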

[14] = APR_HepG2_P-H2AX_24hr: Apredica 24-hour HepG2 Assay for H2AX Phosphorylation (AID 2282920); settings: high-content imaging, actives raise or lower the signal
Method in brief: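 HepG2 cells dosed 24 h at 0.39–200 uM (10 points, duplicate, 0.5% DMSO final). Formaldehyde-fixed and permeabilized, then immunostained for phospho-H2A.x with Hoechst. Fluorescence quantified by high-content imaging, fitted bidirectionally versus DMSO.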

[15] = APR_HepG2_StressKinase_72hr: Apredica 72-hour HepG2 Assay for Stress Kinase (AID 2282921); settings: HepG2 stress kinase (phospho-c-Jun) imaging, actives raise or lower the signal
Method in brief: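 HepG2 cells treated 72 hr with 0.39–200 uM compound, 0.5% v/v DMSO, duplicate wells. After formaldehyde fixation and Triton permeabilization, stained with anti-phospho-c-Jun (1:500) and Cy3 secondary, imaged at 20x. Fitted in both directions against DMSO.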

[16] = APR_HepG2_StressKinase_24hr: Apredica 24-hour HepG2 Assay for Stress Kinase (AID 2282922); settings: HepG2 stress kinase (phospho-c-Jun) imaging, actives raise or lower the signal
Method in brief: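 HepG2, 24 hr dosing, 0.39–200 uM in duplicate, 0.5% DMSO; formaldehyde fix (3.7%), 0.5% Triton X-100; anti-phospho-c-Jun + Cy3 secondary, Hoechst counterstain; ArrayScan imaging; bidirectional curve fit vs DMSO baseline.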

[17] = APR_HepG2_p53Act_72hr: Apredica 72-hour HepG2 Assay for p53 Activation (AID 2282923); settings: high-content imaging, actives raise or lower the signal;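 further: average cellular p53 protein immunofluorescence intensity in HepG2 cells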
Method in brief: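 HepG2 cells exposed 72 h to 0.39–200 uM in 0.5% DMSO, duplicates. Fixed, permeabilized cells immunostained for p53 (Cy5) with Hoechst; imaged at 20x, fluorescence analyzed bidirectionally against DMSO.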

[18] = APR_HepG2_MitoMass_72hr: Apredica 72-hour HepG2 Assay for Mitochondrial Mass (AID 2282924); settings: high-content imaging, actives raise or lower the signal;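 further: MitoTracker Red CMXRos stain intensity per cell imaged as mitochondrial mass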
Method in brief: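 HepG2, 72 hr cmpd, 10 conc 0.39–200 uM in dup, DMSO 0.5% v/v. MitoTracker Red CMXRos 250 nM 30 min pre-fix; formaldehyde 3.7% fix 30 min RT. HCS imaging, gain/loss fit vs DMSO.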

[19] = APR_HepG2_NuclearSize_72hr: Apredica 72-hour HepG2 Assay for Nuclear Size (AID 2282925); settings: high-content imaging, actives raise or lower the signal
Method in brief: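 HepG2; cpd 0.39–200 uM, 10 conc, duplicate; 72 h; DMSO 0.5% v/v; fix 3.7% formaldehyde 30 min RT; Triton permeabilization; Hoechst 2 ug/mL; HCS imaging 20x; nuclear diameter; gain/loss fit vs DMSO.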

[20] = APR_HepG2_P-H2AX_72hr: Apredica 72-hour HepG2 Assay for H2AX Phosphorylation (AID 2282916); settings: imaging, actives raise or lower the signal;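 further: phospho-histone H2A.x immunostain intensity per cell marking DNA damage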
Method in brief: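 HepG2 cells treated 72 h at 0.39–200 uM, 0.5% DMSO final, duplicates. Formaldehyde-fixed, Triton-permeabilised, immunostained for phospho-H2A.x with Hoechst; fluorescence imaged at 20x, bidirectional fit versus DMSO.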

Measured: AC50

Cc1c(C)c2c(c(C)c1O)CCC(C)(COc1ccc(CC3SC(=O)NC3=O)cc1)O2 (stereo unspecified)
active: [1] 75.7 µM | [3] 88.2 µM | [4] 122 µM | [6] 96.5 µM | [10] 83.8 µM | [11] 135 µM | [12] 54.3 µM | [15] 78.4 µM | [17] 65.2 µM | [18] 61.8 µM
inactive: [2] | [5] | [7] | [8] | [9] | [13] | [14] | [16] | [19]

Cc1ccc(C(C)(C)C)c(O)c1
active: [2] 112 µM | [3] 108 µM | [4] 113 µM | [5] 106 µM | [6] 122 µM | [7] 107 µM | [8] 110 µM | [9] 110 µM | [10] 145 µM | [11] 111 µM | [12] 100 µM | [14] 110 µM
inactive: [1] | [13] | [15] | [16] | [17] | [18] | [19]

NC(=Nc1ccccc1)Nc1ccccc1
active: [1] 8.86 µM | [5] 21.7 µM | [10] 18.1 µM | [12] 22.8 µM | [13] 34 µM | [15] 10.3 µM | [17] 23.4 µM
not listed: [20]
inactive: all other assays above

Cc1cc(Cc2ccc(N)c(C)c2)ccc1N
active: [1] 35.1 µM | [9] 103 µM | [10] 77.8 µM | [18] 67.3 µM
not listed: [20]
inactive: all other assays above

CC(C)c1cccc(C(C)C)c1NC(=O)NS(=O)(=O)c1cc(C(C)(C)O)co1
not listed: [20]
inactive: all other assays above

O=C1O[C@H]([C@H](O)CO)C(O)=C1O
not listed: [20]
inactive: all other assays above

C=CCCCCCCCCCCCC
active: [1] 69.9 µM | [3] 52.7 µM | [8] 99.4 µM | [10] 87.6 µM | [14] 99 µM | [15] 98.5 µM | [17] 93.4 µM
not listed: [20]
inactive: all other assays above

O=C1OC(c2ccc(O)cc2)(c2ccc(O)cc2)c2ccccc21
active: [1] 81.1 µM | [3] 90.7 µM | [5] 61.4 µM | [7] 92.7 µM | [8] 51.8 µM | [9] 55.9 µM | [10] 102 µM | [12] 50.9 µM | [13] 97.3 µM | [14] 73.3 µM | [15] 40 µM | [17] 29.2 µM | [18] 102 µM
inactive: [2] | [4] | [6] | [11] | [16] | [19]

C#CC(O)C(CC)CCCC (stereo unspecified)
not listed: [8] | [17]
inactive: all other assays above

C=CCc1ccc(OC)c(OC)c1
not listed: [20]
inactive: all other assays above

CCCCCCC(CCCCCCCCCCC(=O)OCC(COC(C)=O)OC(C)=O)OC(C)=O (stereo unspecified)
active: [12] 39.8 µM
not listed: [20]
inactive: all other assays above

Oc1ccccc1O
active: [9] 36.4 µM | [10] 36.8 µM | [14] 67.9 µM
not listed: [11] | [12] | [13] | [18] | [20]
inactive: all other assays above

Cc1occc(=O)c1O
not listed: [8] | [17]
inactive: all other assays above
